# Source: PubChem BioAssay AID1159580 (chemical genetic matrix, 2015)
# About 2,000 (36%) of roughly 5,500 compounds were called active. Not shown: some 18% with an inconclusive outcome. This is one part of the list. Unmarked numbers belong to inactive results. No stated cut-off is given here; in the data, active means normalized growth mostly below about 0.91 (no sharp cut-off); inconclusive means no clear call, values can overlap the other calls; inactive means mostly above about 0.92.
# Test: chemical genetic growth profiling, strain panel (AID 1159580);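 further: tested at 20 µM; growth read once vehicle control cultures reached saturation at 30 °C; 1 = growth at the plate median or of vehicle wells; lower values mean less growth of the strain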
# Conditions: S. cerevisiae deletion strains, growth OD
compound,measurement,setting,value
CC(=O)O[C@H]1CCC2(C)C3=C(CCC2C1(C)C)[C@@]1(C)CC[C@@H](C(C)CCC=C(C)C)[C@]1(C)CC3 (some centres not stated),normalized growth,"locus YAL021C, strain ccr4, active compounds read low",1.02
same,normalized growth,"locus YAL026C, strain drs2, active compounds read low",1.03
same,normalized growth,"locus YAL030W, strain snc1, active compounds read low",1.03
same,normalized growth,"locus YBL061C, strain skt5, active compounds read low",1.04
same,normalized growth,"locus YBR009C, strain hhf1, active compounds read low",1.03
same,normalized growth,"locus YBR021W, strain FUR4, active compounds read low",0.912
same,normalized growth,"locus YBR023C, strain chs3, active compounds read low",1.03
same,normalized growth,"locus YBR171W, strain sec66, active compounds read low",1.05
same,normalized growth,"locus YBR229C, strain ROT2, active compounds read low",1.04
same,normalized growth,"locus YBR231C, strain swc5, active compounds read low",1.04
same,normalized growth,"locus YBR279W, strain paf1, active compounds read low",1.02
same,normalized growth,"locus YCL011C, strain gbp2, active compounds read low",1.04
same,normalized growth,"locus YCL016C, strain dcc1, active compounds read low",1.03
same,normalized growth,"locus YCL029C, strain bik1, active compounds read low",1.01
same,normalized growth,"locus YCL061C, strain MRC1, active compounds read low",1.04
same,normalized growth,"locus YCL069W, strain vba3, active compounds read low",1.03
same,normalized growth,"locus YCR088W, strain abp1, active compounds read low",1.03
same,normalized growth,"locus YDL005C, strain med2, active compounds read low",1.03
same,normalized growth,"locus YDL035C, strain GPR1, active compounds read low",0.911
same,normalized growth,"locus YDL040C, strain nat1, active compounds read low",1.03
same,normalized growth,"locus YDL074C, strain BRE1, active compounds read low",0.973
same,normalized growth,"locus YDL101C, strain DUN1, active compounds read low",1.02
same,normalized growth,"locus YDL185W, strain tfp1, active compounds read low",1.05
same,normalized growth,"locus YDL192W, strain arf1, active compounds read low",1.03
same,normalized growth,"locus YDR001C, strain nth1, active compounds read low",1.03
same,normalized growth,"locus YDR069C, strain doa4, active compounds read low",1.03
same,normalized growth,"locus YDR101C, strain arx1, active compounds read low",1.02
same,normalized growth,"locus YDR137W, strain rgp1, active compounds read low",1.02
same,normalized growth,"locus YDR150W, strain NUM1, active compounds read low",1.05
same,normalized growth,"locus YDR159W, strain sac3, active compounds read low",1.07
same,normalized growth,"locus YDR162C, strain NBP2, active compounds read low",1.01
same,normalized growth,"locus YDR195W, strain ref2",1.03
same,normalized growth,"locus YDR297W, strain sur2, active compounds read low",1.03
same,normalized growth,"locus YDR318W, strain mcm21, active compounds read low",1.02
same,normalized growth,"locus YDR334W, strain swr1, active compounds read low",1.04
same,normalized growth,"locus YDR335W, strain msn5, active compounds read low",1.02
same,normalized growth,"locus YDR388W, active compounds read low",1.06
same,normalized growth,"locus YDR392W, strain spt3, active compounds read low",1.04
same,normalized growth,"locus YDR502C, strain sam2, active compounds read low",1.01
same,normalized growth,"locus YEL003W, strain gim4, active compounds read low",1.02
same,normalized growth,"locus YEL037C, strain rad23, active compounds read low",1.02
same,normalized growth,"locus YEL061C, strain CIN8 (second series), active compounds read low",1.03
same,normalized growth,"locus YEL061C, strain CIN8, active compounds read low",1.04
same,normalized growth,"locus YER015W, strain faa2, active compounds read low",1.03
same,normalized growth,"locus YER016W, strain bim1, active compounds read low",1.04
same,normalized growth,"locus YER110C, active compounds read low",1.06
same,normalized growth,"locus YER111C, strain swi4, active compounds read low",1.04
same,normalized growth,"locus YER155C, strain BEM2 (second series), active compounds read low",1.04
same,normalized growth,"locus YER155C, strain BEM2, active compounds read low",1.03
same,normalized growth,"locus YER167W, strain BCK2, active compounds read low",1.03
same,normalized growth,"locus YFR010W, strain ubp6, active compounds read low",1.03
same,normalized growth,"locus YGL078C, strain dbp3, active compounds read low",0.932
same,normalized growth,"locus YGL086W, strain mad1, active compounds read low",1.02
same,normalized growth,"locus YGL167C, strain pmr1, active compounds read low",1.04
same,normalized growth,"locus YGL173C, strain kem1, active compounds read low",1.02
same,normalized growth,"locus YGL227W, strain vid30, active compounds read low",1.03
same,normalized growth,"locus YGL240W, strain doc1, active compounds read low",1.03
same,normalized growth,"locus YGL248W, strain PDE1, active compounds read low",1
same,normalized growth,"locus YGL253W, strain hxk2, active compounds read low",1.02
same,normalized growth,"locus YGR078C, strain PAC10, active compounds read low",1
same,normalized growth,"locus YGR135W, strain pre9, active compounds read low",1
same,normalized growth,"locus YGR229C, strain SMI1, active compounds read low",0.963
same,normalized growth,"locus YGR252W, strain gcn5, active compounds read low",0.884
same,normalized growth,"locus YHR013C, strain ard1, active compounds read low",1.08
same,normalized growth,"locus YHR027C, strain rpn1, active compounds read low",1.02
same,normalized growth,"locus YHR079C, strain IRE1 (second series), active compounds read low",1.06
same,normalized growth,"locus YHR094C, strain hxt1, active compounds read low",1.06
same,normalized growth,"locus YHR129C, strain ARP1, active compounds read low",1.04
same,normalized growth,"locus YHR142W, strain chs7, active compounds read low",1.04
same,normalized growth,"locus YHR200W, strain rpn10, active compounds read low",1.03
same,normalized growth,"locus YIL066C, strain RNR3, active compounds read low",1.02
same,normalized growth,"locus YIL073C, strain SPO22, active compounds read low",1.06
same,normalized growth,"locus YIL125W, strain kgd1, active compounds read low",1.01
same,normalized growth,"locus YIR030C, strain dcg1, active compounds read low",1.08 [resistant] (active)
same,normalized growth,"locus YJL092W, strain hpr5, active compounds read low",1.03
same,normalized growth,"locus YJL095W, strain BCK1 (second series), active compounds read low",1.03
same,normalized growth,"locus YJL095W, strain BCK1, active compounds read low",1.03
same,normalized growth,"locus YJL115W, strain asf1, active compounds read low",1.04
same,normalized growth,"locus YJL129C, strain trk1, active compounds read low",1.07
same,normalized growth,"locus YJL134W, strain LCB3, active compounds read low",1.04
same,normalized growth,"locus YJL154C, strain vps35, active compounds read low",1.03
same,normalized growth,"locus YJL164C, strain tpk1, active compounds read low",1.02
same,normalized growth,"locus YJL166W, strain qcr8, active compounds read low",1.03
same,normalized growth,"locus YJL168C, strain set2, active compounds read low",1.06
same,normalized growth,"locus YJL187C, strain SWE1 (second series), active compounds read low",0.989
same,normalized growth,"locus YJL187C, strain SWE1, active compounds read low",1.01
same,normalized growth,"locus YJR043C, strain POL32, active compounds read low",0.941
same,normalized growth,"locus YJR075W, strain HOC1, active compounds read low",1.04
same,normalized growth,"locus YKL009W, strain mrt4, active compounds read low",0.846 (active)
same,normalized growth,"locus YKL068W, active compounds read low",1.04
same,normalized growth,"locus YKL085W, strain MDH1 (second series), active compounds read low",1.03
same,normalized growth,"locus YKL085W, strain MDH1, active compounds read low",1.03
same,normalized growth,"locus YKL160W, strain elf1, active compounds read low",1.02
same,normalized growth,"locus YKR001C, strain vps1, active compounds read low",0.997
same,normalized growth,"locus YKR026C, strain gcn3, active compounds read low",1.04
same,normalized growth,"locus YKR091W, strain srl3, active compounds read low",1.03
same,normalized growth,"locus YLL001W, strain dnm1, active compounds read low",1.03
same,normalized growth,"locus YLL026W, active compounds read low",1.02
same,normalized growth,"locus YLL041C, strain sdh2, active compounds read low",1.05
same,normalized growth,"locus YLR027C, strain aat2, active compounds read low",1.04
same,normalized growth,"locus YLR039C, strain RIC1, active compounds read low",1.08
same,normalized growth,"locus YLR058C, strain SHM2, active compounds read low",1.01
same,normalized growth,"locus YLR102C, strain apc9, active compounds read low",1.05
same,normalized growth,"locus YLR221C, strain rsa3, active compounds read low",1.03
same,normalized growth,"locus YLR258W, strain gsy2, active compounds read low",1.04
same,normalized growth,"locus YLR262C, strain YPT6 (second series), active compounds read low",1.02
same,normalized growth,"locus YLR262C, strain YPT6, active compounds read low",0.994
same,normalized growth,"locus YLR268W, strain sec22, active compounds read low",1.02
same,normalized growth,"locus YLR320W, strain mms22, active compounds read low",1.05
same,normalized growth,"locus YLR330W, strain CHS5, active compounds read low",1.03
same,normalized growth,"locus YLR342W, strain FKS1 (second series), active compounds read low",0.953
same,normalized growth,"locus YLR342W, strain FKS1, active compounds read low",1.04
same,normalized growth,"locus YLR357W, strain rsc2, active compounds read low",1.04
same,normalized growth,"locus YLR370C, strain arc18, active compounds read low",1.02
same,normalized growth,"locus YLR371W, strain rom2, active compounds read low",1.1 [resistant] (active)
same,normalized growth,"locus YLR384C, strain iki3, active compounds read low",1.05
same,normalized growth,"locus YLR418C, strain cdc73, active compounds read low",1.09
same,normalized growth,"locus YML016C, strain PPZ1, active compounds read low",1.05
same,normalized growth,"locus YML032C, strain rad52, active compounds read low",0.994
same,normalized growth,"locus YML120C, strain ndi1, active compounds read low",1.03
same,normalized growth,"locus YML124C, strain tub3, active compounds read low",1.06
same,normalized growth,"locus YMR058W, strain fet3, active compounds read low",1.03
same,normalized growth,"locus YMR078C, strain ctf18, active compounds read low",1.08
same,normalized growth,"locus YMR125W, strain sto1, active compounds read low",1.03
same,normalized growth,"locus YMR129W, active compounds read low",1.03
same,normalized growth,"locus YMR205C, strain PFK2, active compounds read low",1.04
same,normalized growth,"locus YMR223W, strain ubp8, active compounds read low",1.01
same,normalized growth,"locus YMR231W, strain pep5, active compounds read low",1
same,normalized growth,"locus YMR307W, strain GAS1, active compounds read low",0.972
same,normalized growth,"locus YNL067W, strain RPL9B, active compounds read low",0.969
same,normalized growth,"locus YNL071W, strain lat1, active compounds read low",1.03
same,normalized growth,"locus YNL209W, strain ssb2, active compounds read low",1.04
same,normalized growth,"locus YNL233W, strain BNI4, active compounds read low",1.04
same,normalized growth,"locus YNL248C, strain rpa49, active compounds read low",1.02
same,normalized growth,"locus YNL250W, strain rad50, active compounds read low",1.04
same,normalized growth,"locus YNL271C, strain bni1, active compounds read low",1.05
same,normalized growth,"locus YNL298W, strain CLA4, active compounds read low",0.986
same,normalized growth,"locus YNL307C, strain MCK1, active compounds read low",1.07
same,normalized growth,"locus YNL322C, strain KRE1 (second series), active compounds read low",1.03
same,normalized growth,"locus YNR049C, strain mso1, active compounds read low",1.03
same,normalized growth,"locus YNR052C, strain pop2, active compounds read low",0.99
same,normalized growth,"locus YOL012C, strain htz1",1.57
same,normalized growth,"locus YOL147C, strain pex11, active compounds read low",1.05
same,normalized growth,"locus YOR001W, strain rrp6, active compounds read low",1.01
same,normalized growth,"locus YOR061W, strain CKA2, active compounds read low",0.996
same,normalized growth,"locus YOR069W, strain VPS5, active compounds read low",1.03
same,normalized growth,"locus YOR070C, strain gyp1, active compounds read low",1.01
same,normalized growth,"locus YOR080W, strain dia2, active compounds read low",1.02
same,normalized growth,"locus YOR083W, strain WHI5, active compounds read low",1.01
same,normalized growth,"locus YOR106W, strain vam3, active compounds read low",1
same,normalized growth,"locus YOR136W, strain idh2, active compounds read low",1.04
same,normalized growth,"locus YOR144C, strain elg1, active compounds read low",1.04
same,normalized growth,"locus YOR184W, strain ser1, active compounds read low",0.926
same,normalized growth,"locus YOR265W, strain rbl2, active compounds read low",1.03
same,normalized growth,"locus YOR270C, strain vph1, active compounds read low",0.999
same,normalized growth,"locus YOR290C, strain snf2, active compounds read low",1.02
same,normalized growth,"locus YOR316C, strain cot1, active compounds read low",1.06
same,normalized growth,"locus YPL051W, strain arl3, active compounds read low",1.01
same,normalized growth,"locus YPL078C, strain atp4, active compounds read low",1.02
same,normalized growth,"locus YPL106C, strain sse1, active compounds read low",1.09
same,normalized growth,"locus YPL240C, strain hsp82, active compounds read low",1.03
same,normalized growth,"locus YPL241C, strain CIN2, active compounds read low",1.05
same,normalized growth,"locus YPR119W, strain clb2, active compounds read low",1.06
same,normalized growth,"locus YPR141C, strain kar3, active compounds read low",1.08
same,normalized growth,"locus YPR163C, strain tif3, active compounds read low",1.04
same,normalized growth,"locus YPR167C, strain met16, active compounds read low",1.03
same,normalized growth,"strain wtn01, active compounds read low",0.997
